# PubChem BioAssay (EPA / NIEHS)
# “And” between values parts separate entries of the source, which are not always exact repeats. Equal values may be shown once. Results filed as inconclusive are left out. More than one record can exist for a structure, and the calls need not agree. The source made the active and inactive calls. Rule for the calls, unless noted: active = hit-call score of the fitted dose curve at least 0.9, where 1 is the maximum; inactive = score below 0.9.
# Experiments:
# [1] = molecular target: human RAR-related Orphan Receptor beta (RORb), RORB (gene 6096) (UniProt Q92753); assay: ATG_RORb_TRANS: Attagene TRANS-FACTORIAL HepG2 Assay for human RAR-related Orphan Receptor beta (RORb) (AID 2283010; active = hit-call score of the fitted dose curve at least 0.9, where 1 is the maximum)
# human RAR-related Orphan Receptor beta (RORb), RORB (gene 6096), sequence (Q92753 whole entry, looked up, the tested form may be a part): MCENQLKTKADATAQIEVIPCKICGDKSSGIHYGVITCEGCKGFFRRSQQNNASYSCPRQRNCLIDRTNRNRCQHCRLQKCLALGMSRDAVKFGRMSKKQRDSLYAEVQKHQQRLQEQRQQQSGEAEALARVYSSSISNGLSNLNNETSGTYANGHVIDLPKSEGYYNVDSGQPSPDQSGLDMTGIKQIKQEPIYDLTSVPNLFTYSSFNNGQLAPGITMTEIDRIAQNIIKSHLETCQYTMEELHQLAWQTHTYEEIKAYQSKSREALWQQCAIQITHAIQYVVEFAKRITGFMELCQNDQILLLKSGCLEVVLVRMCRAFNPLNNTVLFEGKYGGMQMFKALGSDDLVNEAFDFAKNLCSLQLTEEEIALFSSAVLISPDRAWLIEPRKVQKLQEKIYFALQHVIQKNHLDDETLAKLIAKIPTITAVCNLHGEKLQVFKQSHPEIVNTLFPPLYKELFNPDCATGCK
# Method in brief: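 Multiplexed transcription-factor reporter assay: HepG2 cells transiently carrying NR-Gal4/GAL4-UAS constructs, 24 h treatment, mRNA quantified by RT-PCR plus capillary electrophoresis fluorescence; activity scored as induction over DMSO.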
# [2] = molecular target: human RAR-related Orphan Receptor gamma (RORg), RORC (gene 6097) (UniProt P51449); assay: ATG_RORg_TRANS: Attagene TRANS-FACTORIAL HepG2 Assay for human RAR-related Orphan Receptor gamma (RORg) (AID 2283011; active = hit-call score of the fitted dose curve at least 0.9, where 1 is the maximum)
# human RAR-related Orphan Receptor gamma (RORg), RORC (gene 6097), sequence (P51449 whole entry, looked up, the tested form may be a part): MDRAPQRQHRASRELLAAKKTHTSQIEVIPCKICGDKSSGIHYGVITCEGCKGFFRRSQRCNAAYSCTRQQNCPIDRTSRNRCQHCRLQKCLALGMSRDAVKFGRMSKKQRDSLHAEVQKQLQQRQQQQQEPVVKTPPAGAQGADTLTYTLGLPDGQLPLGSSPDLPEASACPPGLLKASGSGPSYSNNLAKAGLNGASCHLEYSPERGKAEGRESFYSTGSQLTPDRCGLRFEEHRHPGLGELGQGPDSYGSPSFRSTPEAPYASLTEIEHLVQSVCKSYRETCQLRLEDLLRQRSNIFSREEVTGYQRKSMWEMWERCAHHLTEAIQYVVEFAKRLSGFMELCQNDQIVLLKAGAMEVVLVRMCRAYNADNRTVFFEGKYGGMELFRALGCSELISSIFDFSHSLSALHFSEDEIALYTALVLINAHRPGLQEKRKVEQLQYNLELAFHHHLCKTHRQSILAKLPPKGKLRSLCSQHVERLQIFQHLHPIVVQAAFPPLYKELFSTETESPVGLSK
# Method in brief: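 Readout: reporter transcript induction (RT-PCR, fluorescent primer extension, capillary electrophoresis) after 24 h compound exposure of transiently transfected HepG2 cells carrying a RORg-Gal4 chimera and GAL4-UAS reporters; DMSO served as baseline, with increasing signal fitted.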
# [3] = molecular target: Retinoic acid receptor RXR-alpha (Homo sapiens) (UniProt P19793); assay: ATG_RXRa_TRANS: Attagene TRANS-FACTORIAL HepG2 Assay for human Retinoid X Receptor alpha (RXRa) (AID 2283012; active = hit-call score of the fitted dose curve at least 0.9, where 1 is the maximum)
# Retinoic acid receptor RXR-alpha (Homo sapiens), sequence (P19793 whole entry, looked up, the tested form may be a part): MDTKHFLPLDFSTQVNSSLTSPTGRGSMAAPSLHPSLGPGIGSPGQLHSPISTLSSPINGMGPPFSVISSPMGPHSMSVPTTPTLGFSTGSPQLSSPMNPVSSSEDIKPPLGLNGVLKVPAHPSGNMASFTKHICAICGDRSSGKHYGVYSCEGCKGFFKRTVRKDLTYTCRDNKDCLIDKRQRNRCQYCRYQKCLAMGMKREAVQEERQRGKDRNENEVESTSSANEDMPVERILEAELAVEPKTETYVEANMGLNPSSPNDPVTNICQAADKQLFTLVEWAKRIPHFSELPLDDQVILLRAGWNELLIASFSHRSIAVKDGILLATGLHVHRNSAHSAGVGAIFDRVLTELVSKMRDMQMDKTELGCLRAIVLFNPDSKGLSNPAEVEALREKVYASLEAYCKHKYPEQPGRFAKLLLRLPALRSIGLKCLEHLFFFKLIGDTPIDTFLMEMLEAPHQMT
# Method in brief: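 Chimeric NR-GAL4 trans-activation in HepG2, 24 h treatment; reporter transcripts quantified by fluorescence on capillary electrophoresis, analysed for upward change from DMSO.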
# [4] = molecular target: human Retinoid X Receptor beta (RXRb), RXRB (gene 6257) (UniProt P28702); assay: ATG_RXRb_TRANS: Attagene TRANS-FACTORIAL HepG2 Assay for human Retinoid X Receptor beta (RXRb) (AID 2283013; active = hit-call score of the fitted dose curve at least 0.9, where 1 is the maximum)
# human Retinoid X Receptor beta (RXRb), RXRB (gene 6257), sequence (P28702 whole entry, looked up, the tested form may be a part): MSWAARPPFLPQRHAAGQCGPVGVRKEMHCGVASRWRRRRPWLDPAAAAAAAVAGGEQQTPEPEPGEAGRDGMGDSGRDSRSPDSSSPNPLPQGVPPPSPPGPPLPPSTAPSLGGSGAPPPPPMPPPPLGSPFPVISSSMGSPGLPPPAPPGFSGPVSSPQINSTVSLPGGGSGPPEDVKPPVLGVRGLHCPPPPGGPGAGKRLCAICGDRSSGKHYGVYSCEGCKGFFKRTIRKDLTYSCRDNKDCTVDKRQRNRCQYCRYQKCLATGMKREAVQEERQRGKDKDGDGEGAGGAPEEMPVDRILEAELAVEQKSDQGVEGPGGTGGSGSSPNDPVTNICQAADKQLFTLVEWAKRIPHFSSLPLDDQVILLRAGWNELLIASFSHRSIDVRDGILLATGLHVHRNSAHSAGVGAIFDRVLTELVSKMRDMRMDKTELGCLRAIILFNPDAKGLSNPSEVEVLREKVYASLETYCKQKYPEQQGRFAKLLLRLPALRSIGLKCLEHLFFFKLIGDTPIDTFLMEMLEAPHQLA
# Method in brief: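 After a 24 h incubation with test chemical, transfected HepG2 cells carrying NR-Gal4 fusions and GAL4-UAS reporter transcription units yield RNA whose reporter cDNA is FAM-labelled, HpaI-cut and sized by capillary electrophoresis; increases over DMSO are scored.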
# [5] = molecular target: human Thyroid Receptor alpha (THRa1), THRA (gene 7067) (UniProt P10827); assay: ATG_THRa1_TRANS: Attagene TRANS-FACTORIAL HepG2 Assay for human Thyroid Receptor alpha (THRa1) (AID 2283014; active = hit-call score of the fitted dose curve at least 0.9, where 1 is the maximum)
# human Thyroid Receptor alpha (THRa1), THRA (gene 7067), sequence (P10827 whole entry, looked up, the tested form may be a part): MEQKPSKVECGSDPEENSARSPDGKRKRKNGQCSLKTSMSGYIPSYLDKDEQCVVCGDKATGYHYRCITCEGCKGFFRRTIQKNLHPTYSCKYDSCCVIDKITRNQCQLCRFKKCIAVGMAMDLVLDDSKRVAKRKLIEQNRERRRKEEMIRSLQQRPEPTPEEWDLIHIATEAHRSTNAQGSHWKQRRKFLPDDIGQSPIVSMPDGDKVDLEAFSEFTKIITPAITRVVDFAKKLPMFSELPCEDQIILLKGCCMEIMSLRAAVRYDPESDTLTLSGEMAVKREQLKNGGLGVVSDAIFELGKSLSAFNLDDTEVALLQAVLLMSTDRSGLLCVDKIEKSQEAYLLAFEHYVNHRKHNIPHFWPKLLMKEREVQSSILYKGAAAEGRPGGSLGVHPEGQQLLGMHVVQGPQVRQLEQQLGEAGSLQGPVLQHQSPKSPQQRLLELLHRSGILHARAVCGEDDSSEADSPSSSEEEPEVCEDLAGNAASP
# Method in brief: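 HepG2 cells transiently transfected with multiplexed GAL4-UAS reporter units for exogenous chimeric THRa1-Gal4; reporter mRNA measured 24 h after dosing by RT-PCR, 6-FAM labelling, HpaI digestion and capillary electrophoresis. Gain-of-signal fitted versus DMSO baseline.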
# [6] = read-out: E-selectin (Homo sapiens) (UniProt P16581); assay: BSK_3C_Eselectin: BioMAP Diversity Plus: 3C Assay for Eselectin Biomarker Activity (AID 2283015); details: primary human endothelial cells (HUVEC); actives raise or lower the signal;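 for outcome: cell surface E-selectin protein quantified by ELISA 24 h after dosing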
# Method in brief: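 Primary human umbilical vein endothelial cells (3C system) were dosed with chemical and cell-surface E-selectin measured by ELISA 24 h later. Bidirectional curve fitting used DMSO as negative control and baseline.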
# [7] = read-out: Interleukin-1 alpha (IL1a), IL1A (gene 3552); assay: BSK_BE3C_IL1a: BioMAP Diversity Plus: BE3C Assay for Interleukin-1 alpha (IL1a) Biomarker Activity (AID 2283016); details: primary human bronchial epithelial cells; actives raise or lower the signal
# Method in brief: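 Measured in human lung primary bronchial epithelial cells: IL-1a by ELISA at 24 h after dosing, with bidirectional fitting against DMSO.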
# [8] = read-out: Monocyte Chemoattractant Protein-1 (MCP1), CCL2 (gene 6347); assay: BSK_3C_MCP1: BioMAP Diversity Plus: 3C Assay for Monocyte Chemoattractant Protein-1 (MCP1) Biomarker Activity (AID 2283017); details: primary human endothelial cells (HUVEC); actives raise or lower the signal
# Method in brief: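 Primary human umbilical vein endothelial cells (3C system) were exposed to test chemical for 24 h, after which MCP-1 was quantified by ELISA. Activity was fitted bidirectionally against DMSO as negative control and baseline.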
# [9] = read-out: Monocyte Chemoattractant Protein-1 (MCP1), CCL2 (gene 6347); assay: BSK_4H_MCP1: BioMAP Diversity Plus: 4H Assay for Monocyte Chemoattractant Protein-1 (MCP1) Biomarker Activity (AID 2283018); details: primary human endothelial cells (HUVEC); actives raise or lower the signal
# Method in brief: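 Primary human umbilical vein endothelium is exposed to chemical for 24 h before MCP-1 is assayed by ELISA. Concentration-response fitted bidirectionally relative to DMSO.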
# [10] = read-out: Human Leukocyte Antigen - DR isotype (HLADR), HLA-DRA (gene 3122); assay: BSK_3C_HLADR: BioMAP Diversity Plus: 3C Assay for Human Leukocyte Antigen - DR isotype (HLADR) Biomarker Activity (AID 2283019); details: primary human endothelial cells (HUVEC); actives raise or lower the signal;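 for outcome: ELISA of cell-surface HLA-DR on HUVEC 24 h after dosing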
# Method in brief: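 Primary human umbilical vein endothelial cells (3C system) were dosed with compound and cell-surface HLA-DR was quantified by ELISA at 24 h. Activity was fitted bidirectionally against DMSO as negative control and baseline.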
# [11] = read-out: Interleukin-8 (IL8), CXCL8 (gene 3576); assay: BSK_3C_IL8: BioMAP Diversity Plus: 3C Assay for Interleukin-8 (IL8) Biomarker Activity (AID 2283020); details: primary human endothelial cells (HUVEC); actives raise or lower the signal
# Method in brief: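 Using DMSO-treated wells as the baseline, bidirectional curve fitting was applied to ELISA-measured IL-8 from human umbilical vein endothelial cultures sampled 24 h after compound addition.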
# [12] = read-out: Monokine induced gamma interferon (MIG), CXCL9 (gene 4283); assay: BSK_3C_MIG: BioMAP Diversity Plus: 3C Assay for Monokine induced gamma interferon (MIG) Biomarker Activity (AID 2283021); details: primary human endothelial cells (HUVEC); actives raise or lower the signal;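 for AC50: MIG protein level measured by immunoassay in the treated endothelial cultures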
# Method in brief: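 ELISA-measured MIG in dosed HUVEC 3C cultures at 24 h, analysed by bidirectional fitting with DMSO defining baseline activity.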
# [13] = molecular target: human Vitamin D Receptor (VDR), VDR (gene 7421) (UniProt P11473); assay: ATG_VDR_TRANS: Attagene TRANS-FACTORIAL HepG2 Assay for human Vitamin D Receptor (VDR) (AID 2283022; active = hit-call score of the fitted dose curve at least 0.9, where 1 is the maximum)
# human Vitamin D Receptor (VDR), VDR (gene 7421), sequence (P11473 whole entry, looked up, the tested form may be a part): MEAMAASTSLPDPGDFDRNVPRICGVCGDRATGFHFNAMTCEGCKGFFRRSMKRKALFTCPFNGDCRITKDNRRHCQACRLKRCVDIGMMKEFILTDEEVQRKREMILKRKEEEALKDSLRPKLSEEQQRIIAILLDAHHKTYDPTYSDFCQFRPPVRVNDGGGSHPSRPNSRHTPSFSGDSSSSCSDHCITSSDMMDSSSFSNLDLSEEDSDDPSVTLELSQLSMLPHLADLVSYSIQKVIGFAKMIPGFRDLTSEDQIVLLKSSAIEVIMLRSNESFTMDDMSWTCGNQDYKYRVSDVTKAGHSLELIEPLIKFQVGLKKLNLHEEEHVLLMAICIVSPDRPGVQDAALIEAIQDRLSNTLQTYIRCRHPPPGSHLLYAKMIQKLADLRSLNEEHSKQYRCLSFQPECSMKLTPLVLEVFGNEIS
# Method in brief: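 HepG2 cells were transiently transfected with multiple GAL4-UAS reporter units, so signal reflects exogenous chimeric receptor-Gal4 activity. After 24 h compound exposure, reporter mRNA was measured by RT-PCR, fluorescent labelling and capillary electrophoresis, fitted for gain of signal versus DMSO.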
# [14] = BSK_3C_SRB: Viability Assessment in the BioMAP Diversity Plus: 3C Assay (AID 2283023); details: primary human endothelial cells (HUVEC);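 note: fitted both ways against DMSO so a hit may be signal rise or drop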
# Method in brief: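 Primary human umbilical vein endothelial cells in the 3C system were read 24 h after compound dosing. Total protein was stained with 0.1% sulforhodamine B after 10% TCA fixation and read at 560 nm, with bidirectional fitting against DMSO as baseline.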
# [15] = read-out: Matrix Metallopeptidase 1 (MMP1), MMP1 (gene 4312); assay: BSK_BE3C_MMP1: BioMAP Diversity Plus: BE3C Assay for Matrix Metallopeptidase 1 (MMP1) Biomarker Activity (AID 2283024); details: primary human bronchial epithelial cells; actives raise or lower the signal
# Method in brief: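 In this multiplexed primary-cell system, human bronchial epithelium received chemicals for 24 h before an ELISA for MMP1. Values reflect bidirectional fits normalised to the DMSO baseline.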
# [16] = BSK_3C_Vis: BioMAP Diversity Plus: 3C Assay for Morphology Visualization (AID 2283025); details: primary human endothelial cells (HUVEC);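 note: light microscopy image of cell morphology used as background control; fitted both ways so gain or loss versus DMSO counts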
# Method in brief: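 Light-microscopy morphology readout, 24 h exposure, human primary umbilical vein endothelium; analysed relative to DMSO with bidirectional fitting.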
# [17] = read-out: Pselectin, SELP (gene 6403); assay: BSK_4H_Pselectin: BioMAP Diversity Plus: 4H Assay for Pselectin Biomarker Activity (AID 2283026); details: primary human endothelial cells (HUVEC); actives raise or lower the signal
# Method in brief: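 Bidirectional fits against DMSO gave the endpoint. Cells: primary human umbilical vein endothelium, chemical-treated for 24 h before ELISA detection of P-selectin.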
# [18] = BSK_4H_SRB: Viability Assessment in the BioMAP Diversity Plus: 4H Assay (AID 2283027); details: primary human endothelial cells (HUVEC);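 note: cells exposed to compound for 24 h before staining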;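 for AC50: curves fitted both ways versus DMSO so AC50 may be loss or gain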
# Method in brief: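 Cytotoxicity readout: sulforhodamine B (0.1%) staining of total protein after 10% TCA fixation, measured at 560 nm in human umbilical vein endothelium at 24 h. DMSO set the baseline; fitting was bidirectional.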
# [19] = BSK_BE3C_SRB: Viability Assessment in the BioMAP Diversity Plus: BE3C Assay (AID 2283028); details: primary human bronchial epithelial cells
# Method in brief: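 Human primary bronchial epithelial cells were exposed to test chemicals for 24 h. Total protein in parallel cultures was then measured by staining with 0.1% sulforhodamine B after 10% TCA fixation, with absorbance read at 560 nm. Activity was fitted bidirectionally against DMSO.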
# [20] = read-out: Thrombomodulin, THBD (gene 7056); assay: BSK_3C_Thrombomodulin: BioMAP Diversity Plus: 3C Assay for Thrombomodulin Biomarker Activity (AID 2283029); details: primary human endothelial cells (HUVEC); actives raise or lower the signal
# Method in brief: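 In a multiplexed primary-cell system, human umbilical vein endothelium received chemical and was assayed 24 h later for thrombomodulin by ELISA. Parallel cultures were SRB-stained (0.1% SRB after 10% TCA fixation, read at 560 nm) to flag cytotoxicity.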
# E-selectin (Homo sapiens), sequence (P16581 whole entry, looked up): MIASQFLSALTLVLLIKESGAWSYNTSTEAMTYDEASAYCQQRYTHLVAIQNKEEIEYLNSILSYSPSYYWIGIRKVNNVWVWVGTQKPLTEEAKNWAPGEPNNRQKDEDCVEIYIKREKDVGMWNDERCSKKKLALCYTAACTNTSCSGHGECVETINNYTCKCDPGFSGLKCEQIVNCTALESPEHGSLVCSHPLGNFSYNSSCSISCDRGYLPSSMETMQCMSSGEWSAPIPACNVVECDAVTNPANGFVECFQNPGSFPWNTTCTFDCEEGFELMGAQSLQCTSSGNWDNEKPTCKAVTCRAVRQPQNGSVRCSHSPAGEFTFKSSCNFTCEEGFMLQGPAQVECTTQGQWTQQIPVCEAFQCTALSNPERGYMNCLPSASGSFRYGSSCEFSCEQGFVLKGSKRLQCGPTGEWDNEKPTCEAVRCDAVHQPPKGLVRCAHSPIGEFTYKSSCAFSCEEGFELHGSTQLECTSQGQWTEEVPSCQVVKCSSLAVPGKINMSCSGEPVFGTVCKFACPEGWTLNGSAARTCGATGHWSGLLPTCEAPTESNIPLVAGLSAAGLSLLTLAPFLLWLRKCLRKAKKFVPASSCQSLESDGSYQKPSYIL
smiles,measurement,setting,value
CCCCCCCCCCCCCCCC[N+](C)(C)Cc1ccccc1,outcome,[1],inactive
same,outcome,[2],inactive
same,outcome,[3],inactive
same,outcome,[4],inactive
same,outcome,[5],inactive
same,AC50,[6],7.67 µM (active)
same,AC50,[7],8.81 µM (active)
same,AC50,[8],5 µM (active)
same,AC50,[9],1.37 µM (active)
same,AC50,[10],0.977 µM (active)
same,AC50,[11],7.59 µM (active)
same,AC50,[12],4.12 µM (active)
same,outcome,[13],inactive
same,outcome,[14],inactive
same,AC50,[15],9.34 µM (active)
same,AC50,[16],2.96 µM (active)
same,AC50,[17],4.62 µM (active)
same,AC50,[18],5.09 µM (active)
c1ccc(-c2ccccc2-c2ccccc2)cc1,outcome,[1],inactive
same,outcome,[3],inactive
same,AC50,[4],12.7 µM (active)
COC(OC(C)=O)c1ccccc1 (centres undefined),outcome,[1],inactive
same,outcome,[2],inactive
same,outcome,[3],inactive
same,outcome,[5],inactive
O=C(O)C(F)(F)C(F)(F)C(F)(F)C(F)(F)C(F)(F)C(F)(F)C(F)(F)C(F)(F)C(F)(F)C(F)(F)C(F)(F)C(F)(F)F,outcome,[2],inactive
same,outcome,[3],inactive
same,outcome,[4],inactive
same,outcome,[5],inactive
same,outcome,[7],inactive
same,outcome,[9],inactive
same,outcome,[10],inactive
same,AC50,[11],23.6 µM (active) and 8.82 µM (active)
same,outcome,[12],inactive
same,outcome,[13],inactive
same,outcome,[14],inactive
same,outcome,[15],inactive
same,outcome,[17],inactive
same,AC50,[18],21.7 µM (active) and 18 µM (active)
same,outcome,[19],inactive
same,AC50,[20],0.928 µM (active)
same,outcome,[20],inactive
Cc1ccc(S(=O)(=O)OCC(F)(F)C(F)(F)C(F)(F)C(F)(F)C(F)(F)C(F)F)cc1,outcome,[1],inactive
same,outcome,[3],inactive
same,AC50,[4],7.9 µM (active)
same,AC50,[7],44.8 µM (active)
same,outcome,[7],inactive
same,outcome,[8],inactive
same,outcome,[9],inactive
same,outcome,[10],inactive
same,outcome,[11],inactive
same,outcome,[12],inactive
same,outcome,[13],inactive
same,AC50,[14],45.5 µM (active) and 38.1 µM (active)
same,AC50,[15],18.2 µM (active)
same,outcome,[15],inactive
same,outcome,[17],inactive
same,outcome,[18],inactive
Cc1cccc(N(C)C)c1,outcome,[1],inactive
same,outcome,[2],inactive
same,outcome,[5],inactive
CCN(Cc1cccc(S(=O)(=O)O)c1)c1ccc(C(=C2C=CC(=[N+](CC)Cc3cccc(S(=O)(=O)O)c3)C=C2)c2ccc(O)cc2S(=O)(=O)[O-])cc1,outcome,[1],inactive
same,outcome,[2],inactive
same,outcome,[3],inactive
same,outcome,[4],inactive
CCCCCCCCC(F)(F)C(F)(F)C(F)(F)C(F)(F)C(F)(F)C(F)(F)F,outcome,[2],inactive
same,outcome,[3],inactive
same,AC50,[4],21.2 µM (active)
same,outcome,[7],inactive
same,outcome,[9],inactive
same,outcome,[10],inactive
same,outcome,[11],inactive
same,outcome,[12],inactive
same,outcome,[13],inactive
same,outcome,[14],inactive
same,outcome,[15],inactive
same,outcome,[17],inactive
same,outcome,[18],inactive
O=C(O)C(F)(F)C(F)(F)C(F)F,outcome,[2],inactive
same,outcome,[3],inactive
same,outcome,[4],inactive
same,outcome,[5],inactive
same,outcome,[6],inactive
same,outcome,[7],inactive
same,outcome,[9],inactive
same,outcome,[10],inactive
same,outcome,[11],inactive
same,outcome,[12],inactive
same,outcome,[13],inactive
same,outcome,[14],inactive
same,outcome,[15],inactive
same,outcome,[17],inactive
same,outcome,[18],inactive
same,outcome,[20],inactive
